Data reported in PubChem BioAssay (NCATS).
Records with an inconclusive call do not appear. A call without a number means that no potency is given here. The source made the active and inactive calls. The call rests on the fitted dose curve; in most records, active means well fitted cell-killing curve with a large enough effect; inconclusive means small, poorly fitted or top-dose-only effect, or effect the other way; inactive means flat fitted curve, though single readings scatter.
Potency means the concentration at half of the fitted maximal effect.

What follows are compounds tested on CAOV3 (assay: Primary qHTS to identify gynecologic anti-cancer compounds using libraries of approved drugs and bioactive compounds (AID 1345084; further: nearly all actives have a fitted effect of over 55% in size)). Settings: Gynecologic cancer cell panel viability, ATPlite luminescence, 48 h; series mostly up to 57.5 µM.
Excerpt: National Center for Advancing Translational Sciences [NCATS] Assay Overview: Chemotherapeutic drug responses vary from cancer to cancer and from patient to patient. These variations could be caused by a number of factors including patient genomic background, tumor mutations, tumor heterogeneity, and aspects of drug treatment. Chemotherapeutic drug resistance is also a common issue and can lead to ineffective treatment and patient death. Here we have profiled the cell killing effects of thousands of compounds to characterize the responses in three gynecological cancers, identify cancer-selective compounds, and understand the diversity of responses to these compounds from pan-cancer suppressors to single cell line selective compounds. In this assay, we screened a 7,914 compound drug library that included approved drug and bioactive compounds in six ovarian, three cervical, and […] placental cancer cell lines using the ATPlite assay for cell viability. […] The cervical cancer cell lines included HeLa, Ca Ski, and C-33 A. The placental cancer cell lines included JEG-3. HEK 293T cells were used as the control cell line to determine the selectivity index. ATPlite is a luminescence based assay reliant on the conversion of a luciferase substrate to light in the presence of ATP. As a cytotoxic compound will suppress growth and decrease the number of cells, the concentration of ATP will decrease, and less light signal will be detected in the well.
Assay Protocol Summary: 1,000 cells in 4 uL of media were dispensed into white, solid bottom 1536-well plates using a Multidrop Combi (Thermo Scientific). The Assay plates were incubated for 16 hours at 37 C with 5% CO2 in assay plates, followed by the addition of 23 nL of DMSO or drug dissolved in DMSO. Each compound was assayed in five concentrations (0.092, 0.46, 2.3, 11.5, and 57.5 uM), using the automated Wako 1536 Pin Tool workstation and incubated at 37 C with 5% CO2 48 hours. 4 uL of ATPlite, the ATP monitoring reagent, was then added to the each well of the assay plates using the Multidrop Combi reagent dispenser followed by incubation for 15 minutes at room temperature. The resulting luminescence was measured using the ViewLux plate reader.
In the case of CN1C[C@H]2c3ccccc3Oc3ccc(Cl)cc3[C@@H]2C1, the Potency is reported as “inactive”.
With COCCOC(=O)C1=C(C)NC2=C(C(=O)CC(c3ccccc3OC)C2)C1c1cccc(O)c1 (stereo not given) the Potency was “inactive”.
For CC[C@]1(O)C[C@@H]2CN(CCc3c([nH]c4ccccc34)[C@@](C(=O)OC)(c3cc4c(cc3OC)N(C)[C@H]3[C@@](O)(C(=O)OC)[C@H](OC(C)=O)[C@]5(CC)C=CCN6CC[C@]43[C@@H]65)C2)C1, the Potency was “inactive”.
CC(C)C(=O)Nc1ncc(-c2cc(C(F)F)nn2-c2c(Cl)cccc2Cl)s1 was tested, and the Potency was “inactive”.
COc1cc2ncnc(-n3nc(-c4ccccn4)nc3N)c2cc1OC was tested, and the Potency was “inactive”.
In the case of CN(C)CCC(c1ccccc1)c1ccccn1 (stereo not given), the Potency is reported as “inactive”.
CS(=O)(=O)N(Cc1ccco1)CC(O)Cn1c2ccccc2c2ccccc21 (stereo not given) was tested, and the Potency was “inactive”.
With CO[C@H]1C=CO[C@@]2(C)Oc3c(C)c(O)c4c(O)c(c5c(c4c3C2=O)NC2(CCN(CC(C)C)CC2)N=5)=NC(=O)C(C)=CC=C[C@H](C)[C@H](O)[C@@H](C)[C@@H](O)[C@@H](C)[C@H](OC(C)=O)[C@H]1C the Potency was “inactive”.
O=C(NCCN1CCOCC1)c1ccc(Cl)cc1 was tested, and the Potency was “inactive”.
For CC1CCC(C(=O)N(c2cc(C#CC(C)(C)C)sc2C(=O)O)C2CCC(O)CC2)CC1 (stereo not given), the Potency was “inactive”.
For OC[C@@H](O)[C@H](O)[C@H](O)[C@@H](O)CO, the Potency was “inactive”.
In the case of CC1(C)CCC(CN2CCN(c3ccc(C(=O)NS(=O)(=O)c4ccc(NCC5CCOCC5)c([N+](=O)[O-])c4)c(Oc4cnc5[nH]ccc5c4)c3)CC2)=C(c2ccc(Cl)cc2)C1, the Potency is reported as “inactive”.
Cc1ccc(Nc2cc(-c3cccc(N4C(=O)c5ccccc5C4=O)c3)ncn2)cc1NS(C)(=O)=O was tested, and the Potency was “inactive”.
COc1ccc2cccc(CCNC(C)=O)c2c1 was tested, and the Potency was “inactive”.
NC(=O)c1cccc2[nH]c(-c3ccc([C@H]4CCCN4)cc3F)nc12 was tested, and the Potency was 28.2 µM (active).
In the case of CC(=O)Oc1cc2c(s1)CCN(C(C(=O)C1CC1)c1ccccc1F)C2 (stereo not given), the Potency is reported as “inactive”.
For NCCS, the Potency was “inactive”.
With Cc1ccccc1C(C(=O)NC1CCCCC1)N(C(=O)Cn1ccnc1C)c1cccc(F)c1 (stereo not given) the Potency was “inactive”.
O=C(CCN1CCN(C(=O)OCc2cc(Cl)cc(Cl)c2)CC1)c1ccc2[nH]c(=O)oc2c1 was tested, and the Potency was “inactive”.
In the case of CNC(=O)c1ccc2cc(C3(O)CCn4cncc43)ccc2c1 (stereo not given), the Potency is reported as “inactive”.
For O=C1NC(=O)C(c2ccccc2)(c2ccccc2)N1, the Potency was “inactive”.
CC(=O)O[C@]1(C(C)=O)CC[C@H]2[C@@H]3C=C(Cl)C4=CC(=O)[C@@H]5C[C@@H]5[C@]4(C)[C@H]3CC[C@@]21C was tested, and the Potency was “inactive”.
C[N+](C)(C)CC(=O)O was tested, and the Potency was “inactive”.
For CCN(CC)CCOC(=O)c1ccc(N)cc1, the Potency was “inactive”.
CN(C)c1cc(NC(=O)CNC(C)(C)C)c(O)c2c1C[C@@H]1C[C@H]3[C@H](N(C)C)C(=O)C(C(N)=O)=C(O)[C@@]3(O)C(=O)C1=C2O was tested, and the Potency was “inactive”.
In the case of CCCNC(=O)NS(=O)(=O)c1ccc(Cl)cc1, the Potency is reported as “inactive”.
Cn1c(N2CCCCS2(=O)=O)nc(C(=O)NCc2ccc(F)cc2)c(O)c1=O was tested, and the Potency was “inactive”.
In the case of NC(=O)c1cccc(-c2cc(Nc3ccc(OC(F)(F)F)cc3)ncn2)c1, the Potency is reported as “inactive”.
In the case of COc1ccccc1N1CCN(CCCNc2cc(=O)n(C)c(=O)n2C)CC1, the Potency is reported as “inactive”.
Clc1ccc(Cn2c(CN3CCCC3)nc3ccccc32)cc1 was tested, and the Potency was “inactive”.
For O=C(O)c1cc(-c2ccccc2)nc2ccccc12, the Potency was “inactive”.
With COC[C@@H](c1ccc(C(F)(F)F)cc1)N1CCN(C2(C)CCN(C(=O)c3c(C)ncnc3C)CC2)C[C@H]1C the Potency was “inactive”.
With O=C(NC1CCOCC1)c1ccc(-c2cc(-c3cn[nH]c3-c3ccccn3)ccn2)cc1 the Potency was “inactive”.
CC(C)[C@H](CO)Nc1nc(Nc2ccc(C(=O)O)c(Cl)c2)c2ncn(C(C)C)c2n1 was tested, and the Potency was “inactive”.
CC(C)(C)OC(=O)N[C@H]1CCCCCC=C[C@@H]2C[C@@]2(C(=O)NS(=O)(=O)C2CC2)NC(=O)[C@@H]2C[C@@H](OC(=O)N3Cc4cccc(F)c4C3)CN2C1=O was tested, and the Potency was “inactive”.
For CCN1CCC[C@H]1CNC(=O)c1cc(S(N)(=O)=O)ccc1OC, the Potency was “inactive”.
With CC(C)C(=O)Oc1ccc(CO)cc1[C@H](CCN(C(C)C)C(C)C)c1ccccc1 the Potency was “inactive”.
NC(N)=Nc1nc(CSCC/C(N)=N/S(N)(=O)=O)cs1 was tested, and the Potency was “inactive”.
For COC(=O)[C@@H]1[C@H]2C[C@H]3c4[nH]c5ccccc5c4CCN3C[C@@H]2CC[C@@H]1O, the Potency was “inactive”.
CS(=O)c1ccc(-c2nc(-c3ccc(F)cc3)c(-c3ccncc3)[nH]2)cc1 (stereo not given) was tested, and the Potency was “inactive”.
